High-throughput results: PubChem, several laboratories
An excerpt weighted towards active compounds, which were near 1.6% of everything screened.
ugtP null kill: kills S. aureus RN4220 lacking UgtP. S. aureus RN4220 ugtP deletion, OD600 growth, 16 h. growth inhibition, % (no concentration beside the values). 0.54% of 330,000 active; in the data active = growth inhibition above about 68%;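 note: plate controls were untreated wells for no effect and antibiotic for full effect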
Mtb hypoxia rep: reduces hypoxia-regulated biosensor signal in M. tuberculosis | M. tuberculosis hypoxia-regulated fluorescent reporter, fluorescence | fluorescence inhibition, % (concentration not given with the values) | 0.1% of 300,000 active | AID 1159583; in the data active = fluorescence inhibition mostly above about 23%, no sharp cut-off; inactive = mostly below about 17%
CCHF vOTU inh-1: blocks the CCHF virus ovarian tumor domain protease; 0.55% of 370,000 active; AID 651958; CCHFV vOTU protease, Pep-AMC fluorescence; inhibition, % at 11.5 µM; note: 0% = vehicle wells with enzyme and 100% = no enzyme wells
Sa RN4220 lethal: kills Staphylococcus aureus RN4220; S. aureus RN4220 growth, OD600, 16 h; inhibition, % (no concentration beside the values); 0.33% of 330,000 active; in the data active = inhibition above about 85%;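 note: plate controls were untreated cells for no effect and reference antibiotic for full effect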
RecA splice inh: Mtb RecA intein splicing inhibition; cell-free RecA intein splicing, fluorescence; inhibition, % (no concentration beside the values); 0.75% of 290,000 active; in the data active = inhibition above about 30%; inconclusive = no clear call, values can overlap the other calls;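 note: 0% = vehicle wells and 100% = reference inhibitor control wells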
Target sequence (P9WHJ3 whole entry, looked up, canonical isoform): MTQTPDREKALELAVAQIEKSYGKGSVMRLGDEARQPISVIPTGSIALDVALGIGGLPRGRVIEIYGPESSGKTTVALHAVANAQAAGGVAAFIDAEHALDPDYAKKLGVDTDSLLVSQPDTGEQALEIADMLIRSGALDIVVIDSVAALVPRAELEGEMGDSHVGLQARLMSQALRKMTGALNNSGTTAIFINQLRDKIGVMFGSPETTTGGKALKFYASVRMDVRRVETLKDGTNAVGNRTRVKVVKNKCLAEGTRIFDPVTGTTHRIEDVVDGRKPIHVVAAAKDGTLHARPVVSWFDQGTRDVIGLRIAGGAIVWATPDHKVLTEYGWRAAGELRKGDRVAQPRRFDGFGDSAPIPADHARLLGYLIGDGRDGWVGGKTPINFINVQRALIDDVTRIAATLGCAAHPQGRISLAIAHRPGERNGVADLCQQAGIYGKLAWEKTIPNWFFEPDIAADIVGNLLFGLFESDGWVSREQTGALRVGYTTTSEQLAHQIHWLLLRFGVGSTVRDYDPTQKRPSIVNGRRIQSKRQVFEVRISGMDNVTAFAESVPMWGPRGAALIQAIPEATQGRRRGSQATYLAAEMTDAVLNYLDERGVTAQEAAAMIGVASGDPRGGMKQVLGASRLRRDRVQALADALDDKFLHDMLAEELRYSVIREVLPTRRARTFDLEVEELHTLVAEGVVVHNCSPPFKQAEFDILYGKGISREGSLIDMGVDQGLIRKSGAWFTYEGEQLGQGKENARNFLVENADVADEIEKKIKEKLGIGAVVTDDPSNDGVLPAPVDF
BJeLR lethal: BJeLR cell viability loss; 0.17% of 300,000 active; AID 1554; inhibition, % (concentration not given with the values); BJeLR (HRASV12) viability, CellTiter-Glo ATP luminescence, 48 h; in the data active = inhibition above about 50%; inconclusive = no clear call, values can overlap the other calls
GFP chromophore: counter-screen: blocks GFP chromophore formation | shares compounds with RecA splice inh | cell-free GFP chromophore formation, fluorescence | EC50, µM | 83% of 2,100 active; call rule not given here
CCHF vOTU inh-2: CCHFV vOTU protease inhibition, confirmation; Recombinant CCHFV vOTU, Pep-AMC fluorescence; inhibition, % at 11.5 µM; shares compounds with CCHF vOTU inh-1; 17% of 1,900 active; AID 686976
* hit, by the source's call; u = inconclusive; x = no result given. Cut-off read from the data, not from the text of the source, unless noted: active = inhibition above about 30%; inactive = the rest.

SMILES	ugtP null kill	Mtb hypoxia rep	CCHF vOTU inh-1	Sa RN4220 lethal	RecA splice inh	BJeLR lethal	GFP chromophore	others
O=C(Cn1nc(CNc2ccc(Cl)cc2)[n+]2c1CCCCC2)c1ccccc1	-11.1	8.2	14.1	-5.2	-2.5	0.0	x
CC(C)(C)c1cc[n+](C2=C([O-])c3ccccc3C(=O)/C2=N\S(=O)(=O)c2cccs2)cc1	10.1	9.5	77.4*	18.1	77.8*	-6.8	0.962*	CCHF vOTU inh-2=70.0*
O=C1/C(=N\S(=O)(=O)c2cccs2)C([n+]2ccccc2)=C([O-])c2ccccc21	8.1	-4.2	48.6*	7.8	41.3*	8.9	17.1*	CCHF vOTU inh-2=89.4*
COC(=O)C1=C(C(=O)OC)C2N(C)c3ccc(OC)cc3[C@@]23CC(C(=O)OC)N(C(=O)NC2CCCCC2)C3=N1 (some centres not stated)	-14.5	0.2	x	5.1	x	x	x
CCOC(=O)c1c(NC(C)=O)sc2c1CCC(C=NCCCN(CC)CC)=C2Sc1ccccc1	-4.5	x	x	25.2	60.9*	-10.9	0.372*
C#CCOCCOCCOCCNc1nc(N2CCN(C(=O)C(Cc3ccc(O)cc3)n3cc(C(N)CC(C)C)nn3)CC2)nc(N2CCN(C(=O)C(C(C)CC)n3cc(C(N)CC(C)C)nn3)CC2)n1 (configuration not stated)	-0.4	7.3	x	0.1	x	x	x
CCn1c(C)nc2cc(C(=O)NN=C(C)c3ccccc3O)ccc21	12.1	-2.8	x	4.3	x	x	x
CC1=C(C(=O)O)N2C(=O)C(NC(=O)c3ccn(C)n3)C2SC1 (configuration not stated)	3.5	x	-0.7	4.2	0.1	4.4	x
O=[N+]([O-])c1ccc(O)c2ncccc12	99.2*	x	46.8*	98.9*	43.3*	41.2	25*	CCHF vOTU inh-2=23.0
CN1CCN(C2=C(Cl)C(=O)N(c3ccc(Cl)c(Cl)c3)C2=O)CC1	5.1	11.1	x	3.9	67.9*	-28.0	2.29*
COC(=O)C1=C(c2ccc(Cl)c(C(F)(F)F)c2)CC2CCC1N2C(=O)NCc1ccco1 (configuration not stated)	-14.8	-0.2	x	-5.0	x	x	x
CC1(C)CC2C3=CCC4[C@@]5(C)CCC(O)[C@@](C)(CO)C5CC[C@@]4(C)[C@]3(C)CC(O)[C@@]2(CO)C(O)C1O (some centres not stated)	-21.1	2.4	x	6.8	x	x	x
CC(=O)Nc1ccc(S(=O)(=O)NC2=C(N3CCN(c4ccc(F)cc4)CC3)C(=O)c3ccccc3C2=O)cc1	6.6	5.3	76.9*	26.4	45.3*	18.6	25.7*	CCHF vOTU inh-2=69.1*
Cc1nn(-c2ccccc2)c2c1C(c1ccc([N+](=O)[O-])cc1)C(C#N)=C(N)O2 (configuration not stated)	7.1	5.9	5.6	9.5	-2.4	6.8	x
CC(=O)N(C1=C(N2CCOCC2)C(=O)c2ccccc2C1=O)c1ccc(C(=O)O)cc1	-5.0	15.8	52.2*	5.2	61.4*	-14.6	19.8*	CCHF vOTU inh-2=36.3*
[O-]/C(=C(\C(=S)Nc1ccccc1F)[n+]1ccccc1)c1ccc(OC(F)F)cc1	-0.4	10.4	10.2	3.6	1.1	4.1	x
Cn1c(SCC(=O)NCC2CCCO2)ncc(C(=O)Nc2ccc(F)cc2)c1=O (configuration not stated)	5.5	12.4	-5.9	0.4	38.6*	11.5	0.89*
Cc1ccccc1C(=O)NNC(=S)NC(=O)COc1ccccc1	25.8	2.8	7.6	58.6	40.3*	-2.2	30.8*
C#CCNC(=O)C=Cc1ccc(C)cc1	-1.1	20.7	x	2.2	x	x	x
CCCCCn1c(N)c(C(=O)NCc2cccs2)c2nc3ccccc3nc21	-7.5	-1.6	0.1	0.7	81.8*	-2.7	3.24*
CC1CCC[C@]2(CC(=O)c3cc(F)ccc3O2)C1 (some centres not stated)	3.9	3.4	x	2.2	x	x	x
NS(=O)(=O)c1ccc(NC2=CC(=O)C(=O)c3ccccc32)cc1	x	x	100.0*	x	92.1*	2.4	2.57*	CCHF vOTU inh-2=101.7*
Oc1c(C=NCc2ccc(F)cc2)[nH]c2ccc(Br)c(Cl)c12	x	x	5.0	x	42.7*	-9.6	6.09*
COC(=O)C1=C(C(=O)OC)C2N(C)c3ccc(OC)cc3[C@@]23CC(C(=O)OC)N(C(=O)CC(C)C)C3=N1 (some centres not stated)	3.1	8.5	x	3.4	x	x	x
CCOC(=O)C1Nc2ccccc2C2c3ccccc3CC12 (configuration not stated)	18.1	19.1	-4.8	17.1	18.5	1.8	x
SMILES	ugtP null kill	Mtb hypoxia rep	CCHF vOTU inh-1	Sa RN4220 lethal	RecA splice inh	BJeLR lethal	GFP chromophore	others
Cc1[nH][nH]c(=O)c1C(c1c(C)[nH][nH]c1=O)c1cn(Cc2ccccc2Cl)c2ccccc12	-22.4	3.8	66.2*	15.0	98.7*	10.0	0.509*	CCHF vOTU inh-2=-6.8
COC(=O)C1=C(c2cccc(OC)c2OC)CC2CCC1N2C(=O)NC1CC1 (configuration not stated)	-12.0	11.8	x	1.2	x	x	x
Cc1cc(C)c(S(=O)(=O)Nc2cc(SCC(=O)O)c(O)c3ccccc23)cc1C	10.7	15.2	x	15.9	96.9*	2.2	0.869*
O=C(O)c1cccc(NC2=C(n3nnc4ccccc43)C(=O)c3ccccc3C2=O)c1	1.8	14.0	78.7*	5.4	77.9*	17.7	1.92*	CCHF vOTU inh-2=84.7*
CN(C)c1ncc(C2=C(Cl)C(=O)C(N3CCCC3)=C(Cl)C2=O)s1	27.1	14.5	61.6*	19.3	59.8*	-27.3	4.45*	CCHF vOTU inh-2=48.9*
CC(=O)CC1c2cc(C(F)(F)F)ccc2S(=O)(=O)N1C1CCCCC1 (configuration not stated)	1.1	0.2	x	5.1	x	x	x
CCCCN1C(=S)NCC1Cc1ccccc1 (configuration not stated)	3.5	14.4	x	3.6	x	x	x
COc1ccc(/C=C2\SC(=S)N(CCC(=O)NCCCn3ccnc3)C2=O)cc1	-0.5	4.6	9.3	4.2	15.7	3.6	x
COC(=O)/C(=C1/Oc2ccc(C(C)(C)C)cc2S1)C(F)(F)F	5.1	-5.0	-7.0	2.0	x	1.3	x
O=C(CS(=O)c1ccc(C(F)(F)F)cc1[N+](=O)[O-])Oc1ccccc1 (configuration not stated)	15.8	3.9	10.1	4.4	66.0*	1.2	14.8*
O=c1cc(-c2ccccc2)[nH]n1-c1nc2ccccc2[nH]1	-1.1	8.5	9.0	36.4	-5.0	-9.3	x
CCC1=C(OC(=O)N(CC)CC)N2C(=O)OC(=NCC(=O)OC)[C@]2(Cc2ccccc2)C2C1=CCC1C(=O)NC(=O)C12 (some centres not stated)	4.2	12.6	x	6.0	x	x	x
CN1CCc2nc(SCC(=O)Nc3ccc(OC(F)(F)F)cc3)c(C#N)c(-c3cccs3)c2C1	3.0	5.6	35.3*	-1.5	88.3*	-10.7	3.88*	CCHF vOTU inh-2=-7.0
